Screening data deposited in PubChem BioAssay by National Center for Advancing Translational Sciences (NCATS).
RECQ1 inh-1 – qHTS Assay for Inhibitors of RecQ-Like Dna Helicase 1 (RECQ1); ATP-dependent DNA helicase Q1 (Homo sapiens), P46063; Potency, µM (top dose mostly 57.3 µM), without a hit: at the highest dose activity, negative = inhibition, actives largely listed as inhibitors; actives 0.54% (n = 240,000); RECQ1 DNA unwinding, red fluorescence kinetic read; AID 2549, 2010;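 further: plate controls were vehicle for no effect and no enzyme for full effect; nearly all actives have a fitted effect of over 30% in size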
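RECQ1T1 50 nM; forked duplex (20 bp + 30-nt ss tails) 200 nM, ATP 2 mM final; pH 8.0, 2 mM MgCl2, 2.5 ug/ml poly(dI-dC); 15 min compound preincubation; discontinuous kinetic read over 2 h at RT.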
TRb SRC2 PPI – qHTS for Inhibitors of the Interaction of Thyroid Hormone Receptor and Steroid Receptor Coregulator 2. Thyroid hormone receptor beta (Homo sapiens), P10828. Potency, µM (titrated, usually from 106 µM), inactives show at the highest dose activity change, negative = inhibition, actives largely listed as inhibitors. TRbeta-SRC2 peptide binding, fluorescence polarization; receptor liganded with 1 µM T3. AID 1469, 2008. actives 0.065% (n = 280,000);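 further: plate controls were bound peptide for no effect and peptide without receptor for full effect; nearly all actives have a fitted effect of over 50% in size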
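Fluorescence polarization of 20 nM Texas Red SRC2 peptide with 0.6 uM human TRb ligand-binding domain, in Tris buffer with 1uM T3 and 5% DMSO. Incubated 5 hr ambient; normalized to unbound and bound controls.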
RGS12 GoLoco inh – qHTS Assay for Inhibitors of RGS12 GoLoco Motif Activity (Red Fluorophore). actives 0.44% (n = 230,000). Gai1:RGS12 GoLoco peptide FP, rhodamine, 10 min. Guanine nucleotide-binding protein G(i) subunit alpha-1 (Homo sapiens), P63096. Potency, µM (top dose mostly 61.6 µM), for inactives: at the highest dose activity, negative = inhibition, most hits filed as inhibitors; active means well fitted inhibition curve with a large enough effect, not every such curve was filed as active; inactive means no such curve, though single readings can be large or run the other way; further: on the % scale 0 is the no-effect control and ±100 the full control effect; nearly all actives have a fitted effect of over 30% in size
TR SRC2 fluor cs – Total Fluorescence Counterscreen for Inhibitors of the Interaction of Thyroid Hormone Receptor and Steroid Receptor Coregulator 2; AID 1479, 2009; TRb/SRC2 Texas Red total fluorescence interference; Potency, µM (top dose mostly 106 µM), inactives show top-dose fluorescence change, negative = quenching; actives 0.29% (n = 280,000); active means well fitted curve in either direction with a large enough effect; inconclusive means small, poorly fitted or top-dose-only effect; further: on the % scale 0 is the no-effect control and ±100 the full control effect
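Human TRβ ligand-binding domain (0.6 uM) and Texas Red SRC2 peptide (20 nM) in Tris buffer with 1 uM T3 and 5% DMSO were incubated with pinned compound for 5 hr at ambient temperature. Total fluorescence was computed as S + 2P (555/632 nm).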
ERG-DNA inh – qHTS for Small Molecule Inhibitors of the ERG Ets/DNA interaction; Transcriptional regulator ERG (Homo sapiens), P11308; actives 0.028% (n = 370,000); fluorescence polarization, His-ERG Ets domain / labelled DNA; Potency, µM (series often up to 76.9 µM), without a hit: at the top dose FP activity, negative = inhibition, usual class: inhibitors; active means well fitted inhibition curve with a large enough effect in the polarisation, with a control signal flat; inconclusive means small, poorly fitted or top-dose-only effect, or effect the other way, or a change in a side signal; inactive means no such curve, though single readings can be large or run the other way; the % refers to the polarisation;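 further: polarization taken with two DNA probes labelled with fluorescein and Texas red; % of control where 0% means no effect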
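His-tagged ERG Ets domain (1 uM in the protein solution; 300mM KCl, 50mM Tris-HCl, 1mM EDTA, 1mM DTT, pH 7.5) received compound, then a probe mix of 5 nM fluorescein-DNA and 100nM Texas-615-DNA. Fluorescence polarization was read for both dyes.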
BLM inh – qHTS Assay for Inhibitors of Bloom's syndrome helicase (BLM). RecQ-like DNA helicase BLM (Homo sapiens), P54132. recombinant BLM DNA unwinding, fluorescence dequenching. Potency, µM (series often up to 56.1 µM), for the others: at the highest dose activity change, negative = inhibition, most hits filed as inhibitors. actives 0.2% (n = 350,000). AID 2528, 2010;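 further: plate controls were vehicle for no effect and no enzyme for full effect; nearly all actives have a fitted effect of over 35% in size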
RECQ1 inh conf – Confirmation qHTS Assay for Inhibitors of RecQ-Like Dna Helicase 1 (RECQ1); AID 2708, 2010; RECQ1 helicase DNA unwinding, fluorescence; Potency, µM (highest dose often 229 µM), for the others: at the top dose activity change, negative = inhibition, most hits filed as inhibitors; actives 28% (n = 610); shares compounds with RECQ1 inh-1; further: on the % scale 0 is the no-effect control and ±100 the full control effect; nearly all actives have a fitted effect of over 45% in size
RECQ1 ADP FP – Counterscreen for RECQ1 Inhibitors: ADP Fluorescence Polarization Displacement Assay; shares compounds with RECQ1 inh-1; ADP fluorescence polarization displacement counterscreen; Potency, µM (top dose mostly 228 µM), without a hit: top-dose activity change, negative = inhibition, actives largely listed as inhibitors; actives 27% (n = 530); AID 2711, 2010; further: on the % scale 0 is the no-effect control and ±100 the full control effect; nearly all actives have a fitted effect of over 45% in size
RECQ1 inh-2 – Confirmation qHTS Assay for Inhibitors of RecQ-Like Dna Helicase 1 (RECQ1) - Round 2 Cherry Picks; shares compounds with RECQ1 inh-1; recombinant RECQ1 DNA unwinding, red fluorescence; Potency, µM (highest dose often 119 µM), without a hit: at the top dose activity, negative = inhibition, hits mostly inhibitors; actives 15% (n = 1,100); further: on the % scale 0 is the no-effect control and ±100 the full control effect; nearly all actives have a fitted effect of over 50% in size
* = called active by the depositor; ? = inconclusive; nt = no result shown; ! = a repeat was not active; [ ] = remark or other dose. Only some compounds are listed: those with a hit (about 0.71% of all), similar ones and a draw of the others. Unless noted, the call rests on the fitted dose curve; in most records, active means well fitted curve in the direction sought with a large enough effect; inconclusive means small, poorly fitted or top-dose-only effect, or another doubt; inactive means no such curve, though single readings can be large; an effect the other way counts as inactive or inconclusive. Potency means the concentration at half of the fitted maximal effect.

SMILES | RECQ1 inh-1 | TRb SRC2 PPI | RGS12 GoLoco inh | TR SRC2 fluor cs | ERG-DNA inh | BLM inh | RECQ1 inh-2 | others
O=C(CSC1CC(=O)N(CC(c2ccccc2)c2ccccc2)C1=O)Nc1ccc(Cl)cc1 (configuration not stated) | ? | 0% | 13% | 2% | -2% | -13% | ?
Cc1cc(C(=O)OCC(=O)c2ccc(Cl)c([N+](=O)[O-])c2)c2cccc(C)c2n1 | 18µM* | 3% | 26% | -2% | -8% | -17% | -13%
O=S(c1ccc(Cl)cc1)c1cc(Cl)c(Cl)cc1Cl (configuration not stated) | nt | -2%[201 µM] | nt | 2%[201 µM] | nt | nt | nt
CC(C)NC(=O)c1ccccc1NS(=O)(=O)c1ccc(Br)s1 | nt | nt | nt | nt | -7% | 1% | nt
CCOc1ccccc1OCC(=O)O | -11% | -15% | 2% | 2% | 2% | -2% | nt
COc1ccc(/C=C(/C(=O)c2ccc(Cl)cc2Cl)n2cncn2)cc1 | -1% | 0% | 3% | 0% | -5% | -7% | nt
CC(=O)Nc1ccc2c(c1)C(C)(C)C(C)N2C (configuration not stated) | 35µM* | ? | 177% | 40µM*[fluorescent] | 33% | -8% | 79µM*
CN1C(=O)/C(=C/c2coc3ccc(O)cc3c2=O)SC1=S | -21% | -16% | 28% | 7% | 117% | -2% | nt
CCCCC1=CC2=C(c3ccco3)C(=O)C(C)(OC(=O)c3ccc(OC)cc3)C(=O)C2=CN1Cc1ccco1 (configuration not stated) | 6.3µM*! | -1%[11.2 µM] | 29%[14.2 µM] | ? | 8% | ? | -9%
[Cu].[NH-][C@H](CC(=O)O)C(=O)O.[NH-][C@H](CC(=O)O)C(=O)O | nt | nt | 9%[14.2 µM] | nt | nt | nt | nt
NC(=O)CSc1nc2scc(-c3ccco3)c2c(=O)n1-c1ccccc1 | 28µM* | 4% | -6% | -7% | 1% | ? | ? | RECQ1 inh conf=?;RECQ1 ADP FP=-5%[91.9 µM]
COc1ccc2cc(C(C)c3nc4ccccc4c(=O)n3N)ccc2c1 (configuration not stated) | 28µM* | 0% | 4% | 0% | -1% | -10% | -23%
Cc1ccc(NC(=O)CN(C)C(=O)Cn2cc(C(F)(F)F)ccc2=O)cc1 | -1% | -4% | nt | -3% | -12% | 2% | nt
COc1ccc(NC(=O)c2ccc(CNS(=O)(=O)c3cccc(OC)c3)cc2)cc1 | 35µM* | 3% | -6% | -2% | -6% | -4% | 0%
COC1=C(Nc2ccccc2)C(=O)c2ccccc2C1=O | -2% | 1% | 1% | -6% | -7% | -11% | nt
